The nature of assay [1]: qHTS assay to identify small molecule antagonists of the thyroid receptor (TR) signaling pathway - cell viability counter screen (AID 743064). Also: nearly all actives have a fitted effect of over 50% in size. A digest of the protocol:
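Viability of T3-stimulated (1 nM final) GH3.TRE-Luc cells is measured by CellTiter-Fluor fluorescence after 23.5 h compound exposure at 37 °C plus 30 min reagent incubation.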
For orientation: In qHTS, concentration-response curves come from the screen itself.

Assay [2] can be described thus: qHTS assay to identify small molecule antagonists of the thyroid receptor (TR) signaling pathway (AID 743065). Also: nearly all actives have a fitted effect of over 55% in size. Also: potency is read from the fitted curve at half-maximal effect. An outline of the steps: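 GH3.TRE-Luc rat pituitary cells carrying two TR response elements driving luciferase were plated for 4 h, given compound plus 1 nM T3 (final), and incubated 23.5 h at 37 C. ONE-Glo luminescence measured reporter inhibition; CellTiter-Fluor fluorescence tracked cytotoxicity.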

For assay [3], the system named is thyroid hormone receptor (rat, GH3 cells). Nature of the assay: qHTS assay to identify small molecule agonists of the thyroid receptor (TR) signaling pathway (AID 743066; calls by dose curve).
Assay [4] has as its target Estrogen receptor (Homo sapiens) (UniProt P03372). Nature of the assay: qHTS assay to identify small molecule antagonists of the estrogen receptor alpha (ER-alpha) signaling pathway (AID 743069; active = well fitted curve in the direction sought with a large enough effect in the signal ratio in the repeat runs, not every such curve was filed as active; the % refers to the signal ratio). An outline of the steps: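 Screening used a UAS-driven beta-lactamase reporter integrated into HEK293 cells expressing ER-alpha, stimulated with 17beta-estradiol alongside test compounds over 18 hr at 37C; signal came from LiveBLAzer B/G FRET fluorescence.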

Assay [5] can be described thus: qHTS assay to identify small molecule antagonists of the estrogen receptor alpha (ER-alpha) signaling pathway - cell viability counter screen (AID 743074; calls by dose curve; also: nearly all actives have a fitted effect of over 45% in size).
Assay [6] has as its target Estrogen receptor (Homo sapiens) (UniProt P03372). As to the kind of experiment: qHTS assay to identify small molecule agonists of the estrogen receptor alpha (ER-alpha) signaling pathway using the BG1 cell line (AID 743079). Also: nearly all actives have a fitted effect of over 20% in size. Also: potency is read from the fitted curve at half-maximal effect.
The nature of assay [7]: qHTS assay to identify small molecule antagonists of the estrogen receptor alpha (ER-alpha) signaling pathway using the BG1 cell line (AID 743080; calls by dose curve;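 also: BG1 cells stimulated with 17beta-estradiol alongside compound; series mostly up to about 70 µM; nearly all actives have a fitted effect of over 25% in size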). An outline of the steps: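 Readout is ONE-Glo luminescence, taken 30 min at room temperature after reagent addition, preceded by a CellTiter-Fluor viability read; BG1-Luc-4E2 cells had received compound and 17beta-estradiol for 21.5 h at 37 C.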

The nature of assay [8]: qHTS assay to identify small molecule antagonists of the estrogen receptor alpha (ER-alpha) signaling pathway using the BG1 cell line - cell viability counter screen (AID 743081).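 Also: compound given together with 17beta-estradiol as the ER stimulus; series mostly up to about 70 µM; nearly all actives have a fitted effect of over 45% in size.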
A further assay has as its target Aromatase (Homo sapiens) (UniProt P11511). Nature of the assay: qHTS assay to identify aromatase inhibitors (AID 743083). Also: series mostly up to about 70 µM; nearly all actives have a fitted effect of over 55% in size.
Assay [9] concerns the target Aryl hydrocarbon receptor (Homo sapiens) (UniProt P35869). As to the kind of experiment: qHTS assay to identify small molecule that activate the aryl hydrocarbon receptor (AhR) signaling pathway (AID 743085). Also: nearly all actives have a fitted effect of over 15% in size. Also: potency is read from the fitted curve at half-maximal effect.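 As to activation: HG2L7.5c1 human HepG2 liver cells with stably integrated DRE-driven firefly reporter; series mostly up to about 70 µM.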 A digest of the protocol:
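A multiplexed format paired cell viability (CellTiter-Fluor fluorescence) with AhR-dependent luciferase output (ONE-Glo luminescence) in the same wells of HepG2 DRE-luc cells after 24 h compound exposure at 37C.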

A short description of assay [10]: qHTS assay to identify small molecule that activate the aryl hydrocarbon receptor (AhR) signaling pathway - cell viability counter screen (AID 743086).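 Also: HepG2 liver cells carrying the AhR DRE luciferase reporter; series mostly up to about 70 µM; nearly all actives have a fitted effect of over 45% in size.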 A digest of the protocol: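 HepG2-AhR-luc (HG2L7.5c1) cells, 4000/well, were preincubated 5 h at 37C, exposed to compound in qHTS format for 24 hr at 37C, then given CellTiter-Fluor for 30 min; viability was read as fluorescence in the reporter wells.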

Assay [11] can be described thus: qHTS assay to identify small molecule antagonists of the peroxisome proliferator-activated receptor gamma (PPARg) signaling pathway - cell viability counter screen (AID 743194). Also: nearly all actives have a fitted effect of over 55% in size. An outline of the steps: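 PPARg-UAS-bla HEK293H cells were plated, rested 5 h at 37 C, then treated with compounds plus rosiglitazone (50 nM final) for 17 h at 37 C; viability was then read by CellTiter-Glo luminescence after 30 min at room temperature.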

A short description of assay [12]: qHTS assay for small molecule agonists of the antioxidant response element (ARE) signaling pathway (AID 743202; active = well fitted activation curve with a large enough effect in the signal ratio in the repeat runs, not every such curve was filed as active; the % refers to the signal ratio; also: potency is read from the fitted curve at half-maximal effect). A digest of the protocol:
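Steps: seed ARE-bla HepG2 cells (2,000/well); incubate 5 h at 37 C; add compounds by pin tool; incubate 16 h at 37 C; add FRET substrate; read fluorescence after 2 h at RT.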

The nature of assay [13]: qHTS assay for small molecule agonists of the antioxidant response element (ARE) signaling pathway - cell viability counter screen (AID 743203; calls by dose curve; also: nearly all actives have a fitted effect of over 55% in size). An outline of the steps: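 Luminescence read-out (CellTiter-Glo, 30 min at room temperature) measured cell viability in the same wells as the ARE beta-lactamase reporter. HepG2 ARE-bla cells were treated with compounds for 16 hrs at 37C/5% CO2.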

A short description of assay [14]: qHTS assay for small molecule activators of the heat shock response signaling pathway - cell viability counter screen (AID 743209). Also: nearly all actives have a fitted effect of over 50% in size. A digest of the protocol:
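HSE-bla HeLa; 1500 cells/well; overnight 37 C, 5% CO2; compound 5 h 37 C; LiveBLAzer B/G substrate 2.5 h RT; CellTiter-Glo 30 min RT; luminescence.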

Assay [15] can be described thus: qHTS assay for small molecule activators of the heat shock response signaling pathway (AID 743210; active = well fitted activation curve with a large enough effect in the signal ratio in the repeat runs, with a control signal flat, not every such curve was filed as active; the % refers to the signal ratio;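 also: HeLa cells with beta-lactamase reporter driven by heat shock elements; series mostly up to about 63 µM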). A digest of the protocol: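 Activation of heat shock element-controlled beta-lactamase expression is measured in HeLa cells by LiveBLAzer FRET fluorescence, with compound exposure lasting 5 h at 37 C and substrate loading 2.5 h at room temperature.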
For assay [16], the target named is Estrogen receptor (Homo sapiens) (UniProt P03372). Nature of the assay: qHTS assay to identify small molecule agonists of the estrogen receptor alpha (ER-alpha) signaling pathway (AID 743075; calls by dose curve).
Sequence of Estrogen receptor (Homo sapiens) (P03372 whole entry, looked up): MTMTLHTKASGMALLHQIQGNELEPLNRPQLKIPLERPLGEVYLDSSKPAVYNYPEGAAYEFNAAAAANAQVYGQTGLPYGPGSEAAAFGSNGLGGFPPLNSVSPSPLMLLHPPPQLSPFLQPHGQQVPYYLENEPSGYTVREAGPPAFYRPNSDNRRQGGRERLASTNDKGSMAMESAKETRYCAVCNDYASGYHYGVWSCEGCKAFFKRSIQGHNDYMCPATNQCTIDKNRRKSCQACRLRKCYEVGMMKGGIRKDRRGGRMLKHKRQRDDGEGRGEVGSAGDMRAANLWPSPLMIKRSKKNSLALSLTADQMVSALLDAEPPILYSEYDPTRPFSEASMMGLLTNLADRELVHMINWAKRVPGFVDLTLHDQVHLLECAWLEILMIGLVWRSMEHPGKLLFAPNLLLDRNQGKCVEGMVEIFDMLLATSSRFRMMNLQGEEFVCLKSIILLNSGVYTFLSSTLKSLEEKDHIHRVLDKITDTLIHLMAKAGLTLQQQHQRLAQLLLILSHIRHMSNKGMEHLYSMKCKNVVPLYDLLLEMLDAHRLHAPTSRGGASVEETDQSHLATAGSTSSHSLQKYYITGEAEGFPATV
In assay [17] the target is Peroxisome proliferator-activated receptor gamma (Homo sapiens) (UniProt P37231). As to the kind of experiment: qHTS assay to identify small molecule antagonists of the peroxisome proliferator-activated receptor gamma (PPARg) signaling pathway (AID 743191; calls by dose curve; also: series mostly up to about 63 µM; nearly all actives have a fitted effect of over 30% in size). A digest of the protocol:
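GeneBLAzer PPARg UAS-bla HEK293H cells carrying a UAS-driven beta-lactamase reporter were plated at 3000 cells/well, preincubated 5 h at 37C, then given compound for 17 h at 37C; LiveBLAzer B/G FRET substrate was read after 1 h at room temperature.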

The nature of assay [18]: qHTS assay to identify aromatase inhibitors - cell viability counter screen (AID 743084).
For assay [19], the target named is Peroxisome proliferator-activated receptor gamma (Homo sapiens) (UniProt P37231). As to the kind of experiment: qHTS assay to identify small molecule agonists of the peroxisome proliferator-activated receptor gamma (PPARg) signaling pathway (AID 743094; active = well fitted activation curve with a large enough effect in the signal ratio in the repeat runs, not every such curve was filed as active; the % refers to the signal ratio). An outline of the steps: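 HEK293H PPARg-bla cells, 5 h settle at 37C/5% CO2; compound (DMSO) 17 h, 37C; B/G FRET substrate 1 h RT; fluorescence intensity read-out. qHTS format.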
Sequence of Peroxisome proliferator-activated receptor gamma (Homo sapiens) (P37231 whole entry, looked up): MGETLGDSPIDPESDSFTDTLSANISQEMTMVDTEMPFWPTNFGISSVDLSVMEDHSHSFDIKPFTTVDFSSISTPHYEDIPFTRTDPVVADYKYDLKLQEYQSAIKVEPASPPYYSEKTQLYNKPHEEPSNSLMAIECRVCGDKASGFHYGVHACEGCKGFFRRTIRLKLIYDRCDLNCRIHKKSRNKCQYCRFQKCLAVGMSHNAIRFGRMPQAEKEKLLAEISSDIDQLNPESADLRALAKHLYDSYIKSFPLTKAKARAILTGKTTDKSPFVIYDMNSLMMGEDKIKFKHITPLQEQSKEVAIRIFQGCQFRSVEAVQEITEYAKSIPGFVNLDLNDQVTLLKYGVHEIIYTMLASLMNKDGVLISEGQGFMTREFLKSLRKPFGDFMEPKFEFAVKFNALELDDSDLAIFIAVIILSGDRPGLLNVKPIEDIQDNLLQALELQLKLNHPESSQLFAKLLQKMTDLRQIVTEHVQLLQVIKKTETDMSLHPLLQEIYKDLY

Records with an inconclusive call do not appear. The source made the active and inactive calls. Unless noted, calls follow the shape of the dose curve; as a rule, active = well fitted curve in the direction sought with a large enough effect in the repeat runs; inconclusive = weak or mixed curves; inactive = no such curve, though single readings can be large; an effect the other way counts as inactive or inconclusive.

Sequence of Aromatase (Homo sapiens) (P11511 whole entry, looked up): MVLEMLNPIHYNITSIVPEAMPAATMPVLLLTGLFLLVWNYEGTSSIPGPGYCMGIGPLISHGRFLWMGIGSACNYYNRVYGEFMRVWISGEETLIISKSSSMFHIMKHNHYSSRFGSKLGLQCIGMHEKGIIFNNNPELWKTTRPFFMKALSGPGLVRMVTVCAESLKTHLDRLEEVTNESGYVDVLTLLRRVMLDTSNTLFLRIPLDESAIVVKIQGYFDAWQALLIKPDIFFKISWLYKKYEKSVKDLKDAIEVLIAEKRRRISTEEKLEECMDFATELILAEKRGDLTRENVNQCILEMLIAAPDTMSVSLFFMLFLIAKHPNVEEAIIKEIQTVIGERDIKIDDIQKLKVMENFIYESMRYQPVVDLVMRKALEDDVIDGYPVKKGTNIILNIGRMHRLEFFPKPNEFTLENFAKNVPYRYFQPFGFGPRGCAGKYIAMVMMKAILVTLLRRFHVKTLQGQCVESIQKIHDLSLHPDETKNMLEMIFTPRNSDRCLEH
Sequence of Aryl hydrocarbon receptor (Homo sapiens) (P35869 whole entry, looked up): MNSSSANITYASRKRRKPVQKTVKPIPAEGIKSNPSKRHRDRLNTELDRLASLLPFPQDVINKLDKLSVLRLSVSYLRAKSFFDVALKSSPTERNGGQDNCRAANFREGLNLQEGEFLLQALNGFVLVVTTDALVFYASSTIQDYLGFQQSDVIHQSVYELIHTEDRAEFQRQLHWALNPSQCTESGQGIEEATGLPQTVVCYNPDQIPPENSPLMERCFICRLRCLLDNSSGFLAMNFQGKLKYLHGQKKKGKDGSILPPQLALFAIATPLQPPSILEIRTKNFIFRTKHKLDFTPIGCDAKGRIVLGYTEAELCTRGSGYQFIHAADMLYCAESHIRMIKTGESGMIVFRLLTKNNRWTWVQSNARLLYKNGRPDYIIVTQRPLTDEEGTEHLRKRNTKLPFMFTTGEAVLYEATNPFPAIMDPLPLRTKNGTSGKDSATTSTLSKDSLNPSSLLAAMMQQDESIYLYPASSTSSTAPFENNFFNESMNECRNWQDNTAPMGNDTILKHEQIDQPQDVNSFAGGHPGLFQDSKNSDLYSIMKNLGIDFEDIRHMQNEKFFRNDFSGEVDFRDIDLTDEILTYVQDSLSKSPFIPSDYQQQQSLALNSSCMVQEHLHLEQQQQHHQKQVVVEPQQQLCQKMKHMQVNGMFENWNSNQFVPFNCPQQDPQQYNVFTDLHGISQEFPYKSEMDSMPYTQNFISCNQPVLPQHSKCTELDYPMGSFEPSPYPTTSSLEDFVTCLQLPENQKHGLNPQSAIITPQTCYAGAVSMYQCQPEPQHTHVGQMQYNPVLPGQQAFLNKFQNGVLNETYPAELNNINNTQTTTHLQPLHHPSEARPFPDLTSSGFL

Regarding `COC1CCC=CO1` (stereo unspecified), the Potency result in assay [1], in assay [2], in [3], in assay [4], in assay [5] and in [6] was “inactive” in each case. Further, the Potency result (in [7]; in assay [8]; with Aromatase (Homo sapiens); in assay [9]; in assay [10]; in [11]) was “inactive” throughout. Further, the Potency result in assay [12], in assay [13], in assay [14] and in assay [15] was “inactive” throughout.

For `O=C(O)c1cccc(Oc2ccccc2)c1`, the Potency result in assay [1], in assay [2], in assay [3], in assay [4], in assay [5] and in [16] was “inactive” each time. The Potency entry (in [6]; in assay [7]; in assay [8]; with Aromatase (Homo sapiens); in assay [10]; in [17]) was “inactive” each time. The Potency result in assay [11], in assay [13], in assay [14] and in assay [15] was “inactive” throughout.

In the case of `c1ccc(CNc2ncnc3c2ncn3C2CCCCO2)cc1` (stereo unspecified), the Potency result in [1], in assay [2], in [3], in assay [4], in [5] and in assay [16] was “inactive” throughout. For the same compound, the Potency result (in [8]; in the assay with Aromatase (Homo sapiens); in [18]; in assay [10]; in [11]; in assay [13]) was “inactive” each time. The Potency result in assay [14] was “inactive”. The Potency in [6] was 3.44 µM (active); in assay [9] it was 8.63 µM (active). In assay [19], the compound was classed as inactive.

Consider `Nc1nc2ccc(OC(F)(F)F)cc2s1`, for which the Potency entry (in [1]; in assay [3]; in [4]; in assay [5]; in assay [8]; with Aromatase (Homo sapiens)) was “inactive” in each case. The Potency result in [18], in [10], in assay [17], in assay [11], in [13] and in assay [14] was “inactive” each time. Moreover, the Potency entry in assay [15] is “inactive”. Besides, the Potency is 21.1 µM (active) in assay [2], 5.96 µM (active) in [6] and 10.6 µM (active) in assay [9]. Also, the call in assay [19] was inactive.

For `CC(=O)OCC1=C(C(=O)O)N2C(=O)[C@@H](NC(=O)CSc3ccncc3)[C@H]2SC1`, the Potency entry (in [1]; in assay [2]; in assay [3]; in [5]; in [8]; with Aromatase (Homo sapiens)) was “inactive” throughout. Also, the Potency entry in assay [18], in [9], in [10], in [17], in [11] and in assay [13] was “inactive” throughout. Besides, the Potency result in assay [14] and in assay [15] was “inactive” throughout. In assay [19], the result was inactive.

With `CCCCCCCCCCCCCCCC(=O)OCC`, the Potency entry in assay [1], in assay [2], in [3], in assay [4], in [5] and in [16] was “inactive” throughout. Moreover, the Potency result (in [6]; in [8]; with Aromatase (Homo sapiens); in [18]; in assay [9]; in assay [10]) was “inactive” each time. The Potency result in assay [17], in assay [11], in assay [13], in [14] and in [15] was “inactive” throughout. Besides, in assay [19], the outcome was inactive.

As to `CN1C(CSCC(F)(F)F)Nc2cc(Cl)c(S(N)(=O)=O)cc2S1(=O)=O` (stereo unspecified), the Potency result in [1], in assay [2], in assay [3], in assay [4], in assay [5] and in assay [16] was “inactive” throughout. The Potency entry (in assay [6]; in assay [8]; with Aromatase (Homo sapiens); in assay [18]; in assay [9]; in assay [10]) was “inactive” throughout. Also, the Potency entry in assay [17], in [11], in assay [13], in [14] and in assay [15] was “inactive” in each case. Besides, the result in [19] was inactive.

In the case of `c1ccc2sc(SSc3nc4ccccc4s3)nc2c1`, the Potency entry in [1], in [2], in [3], in assay [4], in assay [5] and in [16] was “inactive” each time. The Potency result (in assay [6]; in assay [8]; with Aromatase (Homo sapiens); in assay [18]; in [9]; in [10]) was “inactive” throughout. In addition, the Potency entry in [11], in assay [13] and in [14] was “inactive” throughout. Further, the compound was called inactive in assay [19]. For the same compound, the Potency in assay [12] is 13 µM (active).

Regarding `BrC(Br)C(Br)Br`, the Potency result in assay [1], in assay [2], in assay [3], in assay [4], in [5] and in assay [16] was “inactive” each time. Besides, the Potency result (in assay [6]; in assay [8]; with Aromatase (Homo sapiens); in assay [18]; in assay [10]; in assay [11]) was “inactive” in each case. Further, the Potency entry in assay [12], in assay [13] and in assay [15] was “inactive” throughout. Besides, the compound was classed as inactive in assay [19].

`CNc1c2c(nn1C)CCCC2`: the Potency entry in [1], in assay [2], in assay [3], in assay [4], in assay [5] and in [16] was “inactive” throughout. Also, the Potency entry (in [6]; in [8]; in the assay with Aromatase (Homo sapiens); in [18]; in assay [9]; in assay [10]) was “inactive” in each case. Moreover, the Potency result in assay [11], in assay [12], in [14] and in [15] was “inactive” throughout.

Consider `O=C(/C=C/c1ccc([N+](=O)[O-])cc1)c1ccccc1`, for which the Potency entry in assay [1], in assay [3], in assay [4], in [5], in assay [6] and in [8] was “inactive” in each case. In addition, the Potency result (in the assay with Aromatase (Homo sapiens); in [18]; in assay [9]; in assay [10]; in assay [17]; in assay [11]) was “inactive” in each case. Further, the Potency result in [12], in assay [13] and in assay [15] was “inactive” throughout. Further, in assay [2], the Potency was 61.3 µM (active). In addition, the compound was classed as inactive in assay [19].

As for `O=C(O)c1cccc(C[C@@H]2COc3ccc(OCc4nc5cc(F)ccc5s4)cc3[C@@H]2O)c1`, the Potency entry in assay [1], in assay [2], in assay [3], in [4], in assay [5] and in assay [16] was “inactive” throughout. In addition, the Potency entry (in assay [6]; in assay [8]; in the assay with Aromatase (Homo sapiens); in [18]; in assay [9]; in [10]) was “inactive” in each case. In addition, the Potency entry in [14] and in [15] was “inactive” throughout.

The values above are taken from PubChem BioAssay (Tox21).
